Results on 21 compounds are retold here after PubChem BioAssay (NCI).

A short description of assay [1]: NCI Yeast Anticancer Drug Screen. Data for the rad50 strain (AID 155).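 Also: 0% = growth of vehicle-only cultures of the same strain.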 The conditions noted are these: S. cerevisiae rad50 strain growth inhibition; at 50.0 µM; active compounds read high. An outline of the steps: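 DNA repair mutant yeast, compound exposure, growth read-out; inhibition is taken relative to vehicle.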
The nature of assay [2]: NCI Yeast Anticancer Drug Screen. Data for the mec2-1 strain (AID 157). The settings on record: S. cerevisiae mec2-1 strain, at 50.0 µM, active compounds read high. An outline of the steps:
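Using mec2-1 yeast: add compound, measure growth, express inhibition versus vehicle-treated cultures.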

Assay [3] in a line: NCI Yeast Anticancer Drug Screen. Data for the sgs1 mgt1 strain (AID 161).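 Also: 0% = growth of cultures given vehicle only.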 The conditions noted are these: S. cerevisiae sgs1 mgt1 strain, at 50.0 µM, active compounds read high. In a few lines:
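This yeast growth screen uses a strain with defined DNA-repair lesions; compound-treated growth is compared with vehicle-treated growth.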

The nature of assay [4]: NCI Yeast Anticancer Drug Screen. Data for the cln2 rad14 strain (AID 165).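 Also: 0% = growth equal to vehicle treated cultures.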 The settings on record: S. cerevisiae cln2 rad14 strain, at 50.0 µM, active compounds read high. An outline of the steps:
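Yeast strain cln2 rad14, bearing defects in cell cycle control and DNA repair, serves as the test system; values reflect growth inhibition compared with vehicle.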

A short description of assay [5]: NCI Yeast Anticancer Drug Screen. Data for the bub3 strain (AID 167). The conditions noted are these: S. cerevisiae bub3 mutant strain, at 50.0 µM, active compounds read high. In a few lines: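 In this screen, a yeast mutant lacking normal mitotic checkpoint function is challenged with compound. Relative growth versus vehicle gives the inhibition value.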
Assay [6] can be described thus: NCI Yeast Anticancer Drug Screen. Data for the mlh1 rad18 strain (AID 175). The conditions noted are these: S. cerevisiae mlh1 rad18 strain growth inhibition; at 50.0 µM; active compounds read high. In a few lines: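 Steps: expose repair-defective yeast to compound; measure growth; express inhibition against vehicle-treated controls.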

About 79,000 compounds went through this panel and 15% of them were active in at least one assay; those are over-represented in the sample as a whole. Unmarked numbers belong to inactive results. Calls of active or inactive are those of the source. Rule as the data show it: active = growth inhibition above about 70%; inactive = the rest.

On to `O=C1CCCc2c(O)ccc(O)c21`, for which the growth inhibition in assay [1] was 5.2%; in assay [2], 2.8%; in assay [3] it was -2.6%; in assay [4], 11.4%; in assay [5] it was 8.15%; in assay [6], 28.4%.

For the compound `C=CCOc1ccc(Cl)cc1Br`, the growth inhibition in assay [1] was -1.8%; in assay [2], -4.6%; in assay [3] it was -2.65%; in assay [4], -46.6%; in assay [5], -3.35%; in assay [6], -7.8%.

As for `O=C1CCCc2[nH]c3ccc(Cl)cc3c21`, the growth inhibition is -1.9% in assay [1]; 0.3% in assay [2]; -10.9% in assay [3]; -21.9% in assay [4]; -14.2% in assay [5]; 12.9% in assay [6].

For the compound `CC1N(N2C(=O)CS(=O)(=O)C2C)C(=O)CS1(=O)=O` (stereo unspecified), the growth inhibition is 11.2% in assay [1]; -3.95% in assay [2]; 25.3% in assay [3]; 15.1% in assay [4]; 1.35% in assay [5]; 37% in assay [6].

Consider `O=C(O)c1cccc([N+](=O)[O-])c1Nc1cccc(C(F)(F)F)c1`, for which the growth inhibition is 21.4% in assay [1]; 32.5% in assay [2]; 32.5% in assay [3]; 29.3% in assay [4]; 27.1% in assay [5]; 0.25% in assay [6].

In the case of `CC(C)CCCC(C)C1CCC2C3CC=C4CC(OC(=O)Nc5ccc(S(=O)(=O)N6CCCCC6)cc5)CCC4(C)C3CCC12C` (stereo unspecified), the growth inhibition in assay [1] was 2.3%; in assay [2], 2.45%; in assay [3] it was 1.65%; in assay [4] it was -5.8%; in assay [5] it was -3.75%; in assay [6] it was 6.45%.

For the compound `C/C=C(\C)C(=O)OCC1CC[N+](C)([O-])C1` (stereo unspecified), the growth inhibition in assay [1] was -23.8%; in assay [2], -8%; in assay [3], -6.7%; in assay [4] it was -57.9%; in assay [5], 5%; in assay [6] it was -15.3%.

As to `COC(=O)c1cccc(O)c1O`, the growth inhibition in assay [1] was 12.9%; in assay [2], -0.3%; in assay [3] it was -1.5%; in assay [4], -41.4%; in assay [5], 18%; in assay [6], -0.65%.

Consider `Cn1ncc2[nH]c(=O)n(OS(=O)(=O)c3ccccc3)c(=O)c21`, for which the growth inhibition in assay [1] is 17.3%; in assay [2], -16.9%; in assay [3], -15.5%; in assay [4], 4.3%; in assay [5], 0.9%; in assay [6] it was 5%.

For the compound `COC(=O)C(C(=O)C(=O)Nc1cccc(O)c1)c1nc2ccc(Cl)cc2[nH]c1=O` (stereo unspecified), the growth inhibition in assay [1] is -19%; in assay [2], -3.95%; in assay [3], -41.3%; in assay [4], 2.55%; in assay [5], -8.65%; in assay [6], -13.9%.

As for `O=c1[nH]c(=O)n(C2OC(CF)C(O)C2O)cc1N1CCOCC1` (stereo unspecified), the growth inhibition is 16.9% in assay [1]; 18% in assay [2]; 18% in assay [3]; 17.7% in assay [4]; 19.5% in assay [5]; 33% in assay [6].

For the compound `C/C(C#N)=C1/Nc2ccccc2NC1=O`, the growth inhibition in assay [1] was 0.55%; in assay [2], 9.25%; in assay [3], -24.6%; in assay [4], -10.4%; in assay [5], 15.1%; in assay [6], 4.55%.

As to `O=CC(=O)c1cccc([N+](=O)[O-])c1`, the growth inhibition is 3.55% in assay [1]; 7.75% in assay [2]; -3.6% in assay [3]; 11.4% in assay [4]; -29.2% in assay [5]; 10.4% in assay [6].

`N/N=C(\NN)c1ccccc1`: the growth inhibition is 11.7% in assay [1]; 12.2% in assay [2]; -4.2% in assay [3]; -47.5% in assay [4]; 0.75% in assay [5]; 11.7% in assay [6].

As to `Cc1ccccc1/C=C/C(=O)c1ccccc1`, the growth inhibition in assay [1] is 45.2%; in assay [2], 24.6%; in assay [3], 40.8%; in assay [4], 1.8%; in assay [5] it was 11.4%; in assay [6], 20%.

`CC1=CC(=O)C(C(O)(C(F)(F)F)C(F)(F)F)C(C)(C)C1` (stereo unspecified): the growth inhibition in assay [1] is -37.1%; in assay [2], -38%; in assay [3], -5.45%; in assay [4], -23.8%; in assay [5], -4.95%; in assay [6] it was -6.9%.

In the case of `CC(C)(C)C(=O)C[n+]1ccccc1`, the growth inhibition in assay [1] was 3.85%; in assay [2], -6.45%; in assay [3], 8.45%; in assay [4], -15%; in assay [5], 5.35%; in assay [6], 15.2%.

With `CC(C)C(CNC(=S)Nc1ccccc1)(c1ccccc1)c1ccccc1`, the growth inhibition in assay [1] is 6.9%; in assay [2], 13.1%; in assay [3] it was 5.25%; in assay [4] it was 1.85%; in assay [5], 8.95%; in assay [6], 12.8%.

Turning to `O=C(Nc1ccccc1C(F)(F)F)Oc1ccc(Cl)cc1Cc1ccccc1`, the growth inhibition in assay [1] was 99.4% (active); in assay [2] it was 99.6% (active); in assay [3] it was 99.7% (active); in assay [4], 99.3% (active); in assay [5], 99.2% (active); in assay [6], 99.5% (active).

In the case of `CN(C)S(=O)(=O)c1cccc2ccccc12`, the growth inhibition in assay [1] was 3.35%; in assay [2], 7.85%; in assay [3], -7.35%; in assay [4], -6.9%; in assay [5], 2.45%; in assay [6] it was -8.65%.

Turning to `CC1CCC(=O)CN1Cc1ccccc1` (stereo unspecified), the growth inhibition was 5.95% in assay [1]; 4.45% in assay [2]; 9.45% in assay [3]; -11.6% in assay [4]; 22.4% in assay [5]; 4.85% in assay [6].
